Read-out in experiment [1]: Nuclear factor erythroid 2-related factor 2 (Homo sapiens) (UniProt Q16236)
The experiment can be described thus: LTEA_HepaRG_NFE2L2: Life Technologies and Expression Analysis (LTEA) Assay for Nuclear factor erythroid 2-related factor 2 (NFE2L2) Transcription Factor using HepaRG (AID 2283527).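 Note: TaqMan qRT-PCR transcript level normalised to ACTB GAPDH and POLR2A housekeeping genes.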 The conditions noted are these: mRNA level, 48 h; actives raise or lower the signal. In a few lines:
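Differentiated human HepaRG cells in serum-free induction medium were exposed for 48 h to eight concentrations (top 100 uM, half-log dilutions, 0.5% DMSO), in duplicate. NFE2L2 mRNA was quantified by TaqMan qRT-PCR, normalized to ACTB, GAPDH and POLR2A, with bidirectional fitting versus DMSO.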

Read-out in experiment [2]: Signal transducer and activator of transcription 3 (Homo sapiens) (UniProt P40763)
The experiment is described as follows: LTEA_HepaRG_STAT3: Life Technologies and Expression Analysis (LTEA) Assay for Signal transducer and activator of transcription (STAT3) using HepaRG (AID 2283529). Particulars: mRNA level, 48 h; actives raise or lower the signal. In outline:
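Differentiated human HepaRG cells in serum-free induction medium were exposed in duplicate for 48 h to eight half-log concentrations up to 100 uM in 0.5% DMSO. STAT3 mRNA was quantified by TaqMan qRT-PCR, normalized to ACTB, GAPDH and POLR2A, and fitted bidirectionally against DMSO.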

Read-out in experiment [3]: solute carrier (SLCO1B1), SLCO1B1 (gene 10599)
The experiment is described as follows: LTEA_HepaRG_SLCO1B1: Life Technologies and Expression Analysis (LTEA) Assay for solute carrier (SLCO1B1) using HepaRG (AID 2283530). The conditions noted are these: mRNA level, 48 h; actives raise or lower the signal. In outline: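 Gain or loss of SLCO1B1 mRNA is fitted against the 0.5% DMSO vehicle in human HepaRG liver cells treated 48 h at up to 100 uM in half-log steps. Expression comes from qRT-PCR normalized to endogenous controls.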

Read-out in experiment [4]: sulfotransferase 2A1 (SULT2A1), SULT2A1 (gene 6822)
The experiment is described as follows: LTEA_HepaRG_SULT2A1: Life Technologies and Expression Analysis (LTEA) Assay for sulfotransferase 2A1 (SULT2A1) using HepaRG (AID 2283531). The conditions noted are these: mRNA level, 48 h; actives raise or lower the signal. In a few lines: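 Cells were plated and cultured 48 h, switched to serum-free induction medium, then dosed in duplicate for 48 h (8 concentrations, max 100 uM). RNA was isolated and SULT2A1 expression measured by qRT-PCR; gain or loss of signal fitted relative to DMSO.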

Read-out in experiment [5]: Transforming Growth Factor (TGFA), TGFA (gene 7039)
The experiment can be described thus: LTEA_HepaRG_TGFA: Life Technologies and Expression Analysis (LTEA) Assay for Transforming Growth Factor (TGFA) using HepaRG (AID 2283532). Particulars: mRNA level, 48 h; actives raise or lower the signal. In outline: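 Differentiated human HepaRG cells, plated 48 h then switched to serum-free induction medium, were exposed in duplicate for 48 h to 8-point half-log series from 100 uM in 0.5% DMSO. TGFA mRNA measured by qRT-PCR, normalized to ACTB/GAPDH/POLR2A, bidirectional fit versus DMSO.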

Read-out in experiment [6]: Transforming Growth Factor (TGFB1), TGFB1 (gene 7040)
The experiment is described as follows: LTEA_HepaRG_TGFB1: Life Technologies and Expression Analysis (LTEA) Assay for Transforming Growth Factor (TGFB1) Transporter using HepaRG (AID 2283533). The conditions noted are these: mRNA level, 48 h; actives raise or lower the signal. In outline: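 Expression change of TGFB1 in human HepaRG cells is measured after a 48 h chemical exposure, up to 100 uM in 0.5% DMSO vehicle. Curves are fitted in both directions relative to the DMSO baseline.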

Read-out in another experiment: TIMP1, TIMP1 (gene 7076)
The experiment is described as follows: LTEA_HepaRG_TIMP1: Life Technologies and Expression Analysis (LTEA) Assay for TIMP1 using HepaRG (AID 2283534). Particulars: mRNA level, 48 h; actives raise or lower the signal. In outline:
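We dosed human liver HepaRG cultures for 48 hours with up to 100 uM test chemical and measured TIMP1 expression by qRT-PCR. Activity in either direction is fitted relative to the 0.5% DMSO vehicle.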

Read-out in experiment [7]: Tumor necrosis factor receptor 1 (TNFRSF1A), TNFRSF1A (gene 7132)
The experiment can be described thus: LTEA_HepaRG_TNFRSF1A: Life Technologies and Expression Analysis (LTEA) Assay for Tumor necrosis factor receptor 1 (TNFRSF1A) using HepaRG (AID 2283535). Particulars: mRNA level, 48 h; actives raise or lower the signal. In outline: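 Expression of TNFRSF1A in human HepaRG liver cells was measured by qRT-PCR 48 h after chemical dosing (maximum 100 uM). Bidirectional curve fitting used 0.5% DMSO as baseline.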

Read-out in experiment [8]: Thyroid Hormone Responsive (THRSP), THRSP (gene 7069)
The experiment is described as follows: LTEA_HepaRG_THRSP: Life Technologies and Expression Analysis (LTEA) Assay for Thyroid Hormone Responsive (THRSP) using HepaRG (AID 2283536). Particulars: mRNA level, 48 h; actives raise or lower the signal. In a few lines:
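Differentiated human HepaRG cells were exposed in duplicate for 48 h in serum-free induction medium to eight concentrations (top 100 uM, half-log steps, 0.5% DMSO). Expression was quantified by TaqMan qRT-PCR, normalized to ACTB, GAPDH and POLR2A, with bidirectional fitting against DMSO.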

Read-out in experiment [9]: Cellular tumor antigen p53 (Homo sapiens) (UniProt P04637)
The experiment is described as follows: LTEA_HepaRG_TP53: Life Technologies and Expression Analysis (LTEA) Assay for Tumor Protein P53 (TP53) using HepaRG (AID 2283537). The conditions noted are these: mRNA level, 48 h; actives raise or lower the signal. In outline: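 Differentiated HepaRG cells in serum-free induction medium exposed 48 h in duplicate to 8 half-log concentrations, top 100 uM, 0.5% DMSO. TP53 mRNA by TaqMan qRT-PCR (Fluidigm), normalized to ACTB, GAPDH, POLR2A; fitted bidirectionally versus DMSO.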

Read-out in experiment [10]: UDP glucuronosyltransferase (UGT1A1), UGT1A1 (gene 54658)
The experiment is described as follows: LTEA_HepaRG_UGT1A1: Life Technologies and Expression Analysis (LTEA) Assay for UDP glucuronosyltransferase (UGT1A1) using HepaRG (AID 2283538). Particulars: mRNA level, 48 h; actives raise or lower the signal. In a few lines: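 HepaRG cells, 0.5% DMSO vehicle, 48 h exposure in serum-free induction medium to 8-point half-log series topping at 100 uM, in duplicate. UGT1A1 mRNA by Fluidigm qRT-PCR, normalized to ACTB/GAPDH/POLR2A; bidirectional fit versus DMSO.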

Read-out in experiment [11]: UDP glucuronosyltransferase (UGT1A6), UGT1A6 (gene 54578)
The experiment is described as follows: LTEA_HepaRG_UGT1A6: Life Technologies and Expression Analysis (LTEA) Assay for UDP glucuronosyltransferase (UGT1A6) using HepaRG (AID 2283539). The conditions noted are these: mRNA level, 48 h; actives raise or lower the signal. In a few lines: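 Endpoint is UGT1A6 transcript induction or loss in a human liver cell line, quantified by TaqMan qRT-PCR 48 h after dosing. Concentrations ran from 100 uM downward in half-log steps in 0.5% DMSO; activity was fitted in both directions versus vehicle.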

Read-out in experiment [12]: X-box binding protein 1 (XBP1), XBP1 (gene 7494)
The experiment can be described thus: LTEA_HepaRG_XBP1: Life Technologies and Expression Analysis (LTEA) Assay for X-box binding protein 1 (XBP1) using HepaRG (AID 2283540). Particulars: mRNA level, 48 h; actives raise or lower the signal. In outline: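 Human HepaRG monolayers receive test chemical for 48 h across an eight-point half-log series starting at 100 uM. XBP1 mRNA gain or loss is scored against DMSO by qRT-PCR.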

Experiment [13] in a line: LTEA_HepaRG_LDH_cytotoxicity: Cytotoxicity Assessment in the Life Technologies and Expression Analysis (LTEA) Assay (AID 2283563; active = hit-call score of the fitted dose curve at least 0.9, where 1 is the maximum). In a few lines:
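Human HepaRG hepatic cells are treated with test chemicals for 48 h at up to 100 uM in 0.5% DMSO. Cytotoxicity is scored from medium LDH against the vehicle control.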

The nature of experiment [14]: ATG_XTT_Cytotoxicity: Cytotoxicity Assessment in the Attagene TRANS-FACTORIAL HepG2 Assay (AID 2283584; active = hit-call score of the fitted dose curve at least 0.9, where 1 is the maximum). In a few lines: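 Transfect HepG2 with GAL4-UAS reporter units, dose compound, incubate 24 h, then measure viable cell number by XTT. Fit concentration response against DMSO baseline.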
A short description of experiment [15]: TOX21_p53_BLA_p2_viability: Viability Assessment in the Tox21 HCT-116 p53 Agonism Beta-lactamase Assay, Phase 2 (AID 2283591; active = hit-call score of the fitted dose curve at least 0.9, where 1 is the maximum;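 note: compound exposure lasted 16 h at 37 °C; actives lower the ATP signal meaning cytotoxicity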). In a few lines: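 HCT-116 p53-bla cells (4000/well) rested 5 h at 37C, then received compounds in DMSO (217-fold dilution) for 16 h at 37C, 5% CO2. After the CCF4 read, CellTiter-Glo was added; ATP luminescence was read after 30 min at room temperature.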

For experiment [16], the target named is Cellular tumor antigen p53 (Homo sapiens) (UniProt P04637). The experiment can be described thus: TOX21_p53_BLA_p2_ratio: Tox21 HCT-116 p53 Agonism Beta-lactamase Assay, Ratio, Phase 2 (AID 2283592; active = hit-call score of the fitted dose curve at least 0.9, where 1 is the maximum). In outline: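 An inducible beta-lactamase reporter in HCT116 cells signals p53 pathway activation. After 16 h chemical exposure at 37C, cells load CCF4-AM substrate for 2 h at room temperature; activity is the cleaved/uncleaved emission ratio relative to DMSO.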

Experiment [17] in a line: TOX21_p53_BLA_p3_viability: Viability Assessment in the Tox21 HCT-116 p53 Agonism Beta-lactamase Assay, Phase 3 (AID 2283593; active = hit-call score of the fitted dose curve at least 0.9, where 1 is the maximum;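 note: cells exposed to compound for 16 h before reading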). In outline: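 HCT-116 cells (4000/well) rested 5 h at 37C, then got DMSO compounds by pin tool (217-fold dilution) for 16 h at 37C, 5% CO2. After the bla read, CellTiter-Glo was added and luminescence read at 30 min, room temperature.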
The target of experiment [18] is Cellular tumor antigen p53 (Homo sapiens) (UniProt P04637). The experiment is described as follows: TOX21_p53_BLA_p3_ratio: Tox21 HCT-116 p53 Agonism Beta-lactamase Assay, Ratio, Phase 3 (AID 2283596; active = hit-call score of the fitted dose curve at least 0.9, where 1 is the maximum). In outline: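 HCT116 p53-bla cells (4000/well) given compound in DMSO (217-fold dilution) after 5 h, incubated 16 h at 37C. CCF4-AM substrate 2 h at room temperature; 460/530 nm emission ratio, gain fitted against DMSO.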

Read-out in experiment [19]: succinate dehydrogenase complex iron sulfur subunit B (SDHB), SDHB (gene 6390)
The experiment is described as follows: LTEA_HepaRG_SDHB: Life Technologies and Expression Analysis (LTEA) Assay for succinate dehydrogenase complex iron sulfur subunit B (SDHB) using HepaRG (AID 2283528). Particulars: mRNA level, 48 h; actives raise or lower the signal. In a few lines: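 HepaRG cells (~100,000/well, plated 48 h) exposed in duplicate for 48 h in serum-free induction medium to 8-point half-log series from 100 uM in 0.5% DMSO; mRNA by qRT-PCR normalised to ACTB, GAPDH, POLR2A; bidirectional fit versus DMSO.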

For orientation: AC50 means the concentration at which the activity in the assay is half-maximal.

The structures appear in SMILES notation. Records with an inconclusive call do not appear. Active and inactive are the calls of the source. Rule for the calls, unless noted: active = hit-call score of the fitted dose curve at least 0.9, where 1 is the maximum; inactive = score below 0.9.

Chain of Signal transducer and activator of transcription 3 (Homo sapiens) (P40763 whole entry, looked up): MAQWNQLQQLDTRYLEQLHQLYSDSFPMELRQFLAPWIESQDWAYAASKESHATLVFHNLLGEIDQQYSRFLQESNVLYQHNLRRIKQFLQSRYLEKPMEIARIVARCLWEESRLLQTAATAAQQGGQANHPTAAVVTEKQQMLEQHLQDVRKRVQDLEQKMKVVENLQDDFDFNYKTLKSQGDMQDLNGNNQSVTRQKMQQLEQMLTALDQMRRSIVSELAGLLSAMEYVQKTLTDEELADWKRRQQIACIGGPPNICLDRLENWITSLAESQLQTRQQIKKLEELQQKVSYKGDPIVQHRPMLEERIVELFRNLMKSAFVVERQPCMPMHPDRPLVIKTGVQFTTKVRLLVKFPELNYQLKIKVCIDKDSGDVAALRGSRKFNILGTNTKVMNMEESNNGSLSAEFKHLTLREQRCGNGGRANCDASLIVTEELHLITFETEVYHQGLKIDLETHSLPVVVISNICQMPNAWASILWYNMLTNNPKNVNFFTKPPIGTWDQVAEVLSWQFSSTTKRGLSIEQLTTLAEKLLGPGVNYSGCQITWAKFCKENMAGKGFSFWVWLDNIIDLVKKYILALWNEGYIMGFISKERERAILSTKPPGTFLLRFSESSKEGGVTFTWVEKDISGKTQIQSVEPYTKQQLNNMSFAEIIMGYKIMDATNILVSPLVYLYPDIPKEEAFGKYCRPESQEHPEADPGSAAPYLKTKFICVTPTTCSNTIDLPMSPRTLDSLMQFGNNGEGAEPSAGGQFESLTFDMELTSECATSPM
Chain of Nuclear factor erythroid 2-related factor 2 (Homo sapiens) (Q16236 whole entry, looked up): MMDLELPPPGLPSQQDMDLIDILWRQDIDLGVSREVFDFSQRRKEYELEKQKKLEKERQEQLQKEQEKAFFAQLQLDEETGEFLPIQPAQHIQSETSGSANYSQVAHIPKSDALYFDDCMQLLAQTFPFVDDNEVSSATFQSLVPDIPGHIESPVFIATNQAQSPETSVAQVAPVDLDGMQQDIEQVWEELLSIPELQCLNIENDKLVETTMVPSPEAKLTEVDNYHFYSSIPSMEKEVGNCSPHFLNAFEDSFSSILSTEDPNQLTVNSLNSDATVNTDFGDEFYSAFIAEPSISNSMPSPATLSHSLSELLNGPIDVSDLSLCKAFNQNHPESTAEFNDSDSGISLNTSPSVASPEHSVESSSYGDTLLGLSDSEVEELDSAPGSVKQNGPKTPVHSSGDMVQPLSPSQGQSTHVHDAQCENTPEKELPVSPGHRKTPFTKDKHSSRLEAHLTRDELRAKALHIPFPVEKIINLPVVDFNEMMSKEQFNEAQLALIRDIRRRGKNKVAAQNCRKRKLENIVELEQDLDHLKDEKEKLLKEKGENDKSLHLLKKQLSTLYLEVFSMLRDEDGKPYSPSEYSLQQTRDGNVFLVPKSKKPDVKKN
Chain of Cellular tumor antigen p53 (Homo sapiens) (P04637 whole entry, looked up): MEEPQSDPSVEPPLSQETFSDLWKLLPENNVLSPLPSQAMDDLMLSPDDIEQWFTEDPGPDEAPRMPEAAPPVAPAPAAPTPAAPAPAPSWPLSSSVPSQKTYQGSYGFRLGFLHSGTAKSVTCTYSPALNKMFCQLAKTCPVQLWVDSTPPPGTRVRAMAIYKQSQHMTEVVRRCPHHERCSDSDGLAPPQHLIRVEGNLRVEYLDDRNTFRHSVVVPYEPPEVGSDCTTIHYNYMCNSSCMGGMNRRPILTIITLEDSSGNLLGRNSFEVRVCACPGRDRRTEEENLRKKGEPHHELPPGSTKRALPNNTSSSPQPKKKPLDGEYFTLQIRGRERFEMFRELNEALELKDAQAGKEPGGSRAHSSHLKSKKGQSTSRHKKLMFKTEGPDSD

With `c1ccc2occc2c1`, the molecule was classed as inactive in experiment [1], in [2], in experiment [3], in experiment [4], in experiment [5] and in [6]. The outcome was “inactive” in the experiment with TIMP1, TIMP1 (gene 7076); “inactive” in experiment [7]; “inactive” in experiment [8]; “inactive” in experiment [9]; “inactive” in [10]; “inactive” in experiment [11]. The call in experiment [12], in [13], in experiment [14], in experiment [15], in experiment [16] and in [17] was inactive. For the same molecule, the result in [18] was inactive.
`Cc1cc(SC2=C(O)C[C@@](CCc3ccc(N)cc3)(C(C)C)OC2=O)c(C(C)(C)C)cc1CO`: the outcome in [1] was “inactive”; in [2], “inactive”; in [3], “inactive”; in experiment [5], “inactive”; in experiment [6] it was “inactive”; with TIMP1, TIMP1 (gene 7076) it was “inactive”. Also, the outcome in experiment [7], in experiment [8], in [9], in [11], in [12] and in experiment [13] was inactive. For the same molecule, the outcome in experiment [15], in experiment [16] and in experiment [18] was inactive. Moreover, the concentration at half-maximal activity (AC50) is 9.92 µM (active) in experiment [4] and 1.38 µM (active) in experiment [10].
As for `O=C1O[C@H]([C@H](O)CO)C(O)=C1O`, the result in experiment [1], in experiment [19], in experiment [2], in [4], in experiment [5] and in experiment [6] was inactive. The outcome is “inactive” with TIMP1, TIMP1 (gene 7076); “inactive” in experiment [7]; “inactive” in [8]; “inactive” in [9]; “inactive” in [10]; “inactive” in experiment [11]. Further, the call in experiment [12], in [13], in experiment [15], in [16], in experiment [17] and in experiment [18] was inactive.
On to `OCC(O)CO`, for which the outcome in [1], in [2], in [3], in experiment [4], in experiment [5] and in experiment [6] was inactive. Also, the outcome is “inactive” in the experiment with TIMP1, TIMP1 (gene 7076); “inactive” in experiment [7]; “inactive” in experiment [9]; “inactive” in experiment [10]; “inactive” in experiment [11]; “inactive” in experiment [12]. Further, in experiment [13], the molecule was called inactive.

(Values after PubChem BioAssay (EPA / NIEHS).)
